A selection: hits, their analogues and other compounds. The true share with any hit is near 11%.
L3MBTL1 inh: blocks human L3MBTL1 | Q9Y468 | AlphaScreen L3MBTL1–H3K9me1 peptide binding | Potency, µM (doses to about 57.1 µM), without a hit: at the highest dose activity, negative = inhibition, hits mostly inhibitors | 230,000 compounds, 0.66% hits; note: potency is the fitted concentration of half-maximal effect; % is set by controls: 0 for no effect and ±100 for the full control effect; nearly all actives have a fitted effect of over 60% in size
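Displacement of a biotinylated histone H3(1-15) peptide monomethylated at Lys9 (75 nM) from L3MBTL1 (50 nM) was measured by AlphaScreen after a 30 min room-temperature compound incubation; cefsulodin titration served as intraplate control.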
HP1b chromo inh: HP1-beta chromodomain-methylated histone interaction inhibition. P83916. 390,000 compounds, 0.56% hits. AlphaScreen HP1-beta / biotin-H3K9me3 peptide binding. Potency, µM (series often up to 114 µM), inactives show top-dose activity change, negative = inhibition, most hits filed as inhibitors; note: potency is the fitted concentration of half-maximal effect; nearly all actives have a fitted effect of over 70% in size
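AlphaScreen: HP1-beta (50 nM) preformed 30 min with biotin-H3(1-18)K9me3 peptide (50 nM) in PBS pH 7.4, 0.01% Tween-20. Compound added for 30 min at RT, then streptavidin donor/nickel chelate acceptor beads (10 ug/mL) for 30 min.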
JMJD2A Tudor inh: inhibitors of human JMJD2A Tudor domain. AlphaScreen JMJD2A-Tudor / H3K4me3 peptide binding. Potency, µM (doses to about 114 µM), inactives show at the top dose activity change, negative = inhibition, most hits filed as inhibitors. 390,000 compounds, 4.4% hits; note: potency is the fitted concentration of half-maximal effect; % is set by controls: 0 for no effect and ±100 for the full control effect; nearly all actives have a fitted effect of over 50% in size
PI5P4Ka inh: PI5P4K alpha (human) kinase inhibition; AID 652105; max response, %; 330,000 compounds, 1.2% hits; PI5P4Kalpha enzyme, ADP-Glo luminescence, 60 min; hits give low values; active = max response of -50% or lower; inconclusive = between -30% and -50%; inactive = -30% or higher; note: value at the top dose of about 77 µM; % is set by controls: 0 for no effect and ±100 for the full control effect
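Enzyme plus substrate dispensed, test compounds pinned in, then ATP (5 microM final) added. After 60 min at RT, ADP-Glo reagent 1 for 45 min and reagent 2 for 30 min preceded luminescence imaging.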
BAZ2B block: blocks human BAZ2B. 360,000 compounds, 4.4% hits. Potency, µM (series often up to 114 µM), for the others: at the top dose activity change, negative = inhibition, most hits filed as inhibitors. AlphaScreen BAZ2B-H3K14Ac peptide displacement. Q9UIF8; note: potency is the fitted concentration of half-maximal effect; % is set by controls: 0 for no effect and ±100 for the full control effect; nearly all actives have a fitted effect of over 60% in size
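Compounds, titrated to a top concentration of 110 uM, were incubated 30 min at room temperature with preformed BAZ2B/acetyl-K14 H3 peptide complex (50 nM each). Proximity signal was measured by AlphaScreen after 20 min with beads.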
G9a inh: G9a (human) methyltransferase inhibition; Q96KQ7; G9a H3K9 monomethylation, AlphaScreen, 2 h; Potency, µM (doses to about 102 µM), without a hit: top-dose activity, negative = inhibition, actives largely listed as inhibitors; 350,000 compounds, 8.8% hits; note: potency is the fitted concentration of half-maximal effect; % is set by controls: 0 for no effect and ±100 for the full control effect; nearly all actives have a fitted effect of over 75% in size
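Step 1: enzyme (final 20 nM) with compound, 15 min RT. Step 2: substrate peptide 500 nM and SAM 20 uM, 2 h RT. Step 3: anti-H3K9me1 antibody and AlphaScreen beads, 10 min, then plate read.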
Active calls of the source: *; ? = inconclusive; · = no result given; [ ] = remark or other dose. Unless noted, calls come from the whole dose curve; as a rule, active = well fitted inhibition curve with a large enough effect; inconclusive = small, poorly fitted or top-dose-only effect; inactive = no such curve, though single readings can be large or run the other way.

SMILES	L3MBTL1 inh	HP1b chromo inh	JMJD2A Tudor inh	PI5P4Ka inh	BAZ2B block	G9a inh
CCN(Cc1ccccc1)C(=O)Cn1c(=O)n(-c2ccc(F)c(Cl)c2)c(=O)c2sc3ccccc3c21	·	39.6%	-5.8%	·	1.4%	0.4%[59 µM]
CCCc1cnc2c(c1SCC(=O)N(C)c1ccccc1)c(=O)n(C)c(=O)n2C	·	20.5%	1.0%	·	-13.2%	-9.2%[59 µM]
S=c1[nH]nc(-c2ccccn2)n1/N=C/c1c(Cl)cccc1Cl	20µM*	-17.9%	3.55µM*	-16.1	22.4µM*	1.78µM*
O=CN1CCN(S(=O)(=O)c2ccc(S(=O)(=O)NC3CCCCC3)cc2)CC1	·	5.6%	-0.7%	-1.1	7.3%	44.7µM*
C[C@@H]1NC(=O)c2cc([N+](=O)[O-])cc(I)c2OCC[C@@H](C(=O)NC(CC(=O)O)C(N)=O)NC(=O)[C@H](CC(N)=O)NC1=O (stereo partly drawn)	-8.6%	17.9%	?	-3.7	?	25.1µM*
Cc1cc(C)cc(N(CC(=O)Nc2ccc(C(F)(F)F)cc2)S(=O)(=O)c2c(C)[nH]c(=O)[nH]c2=O)c1	·	6.3%[57 µM]	-25.7%	3.4	-22.2%	25.1µM*
Cc1cccc2nc(CSc3nnnn3-c3ccccc3)cn12	-1.5%	60.8%	-26.7%[57.1 µM]	3.1	-1.9%	-11.6%
O=C(c1cccc(F)c1)N1CCC2(CCCN(Cc3nccs3)C2)CC1	·	·	·	·	·	2.0%[12.7 µM]
COc1cc(-n2ccnc2SC)c(Cl)cc1Cl	-16.5%	22.4µM*	-8.2%[11.4 µM]	-4.0	12.6µM*	2.8%[59 µM]
Cc1c(Cl)cccc1NC(=O)CSc1nc(=O)n(Cc2ccncc2)c2c1CCC2	·	44.2%	5.5%	·	-3.1%	10.3%[59 µM]
CCN(CC)C(=O)Cn1nnc2sc(-c3ccccc3)cc2c1=O	·	21.2%	-24.2%	·	-21.9%	6.6%[59 µM]
O=C(N/N=C/c1ccc(N2CCCCC2)o1)c1ccccc1[N+](=O)[O-]	2.6%	-10.3%	?	-20.2	-8.6%	11.2µM*
CCOC(=O)c1c(NC(=O)C(Sc2ccccc2)c2ccccc2)sc(C(N)=O)c1C (stereo not drawn)	-6.2%	22.2%	-6.3%	-5.2	10.9%	7.94µM*
O=C1CCN(Cc2ccccc2)CCN1[C@H](CO)c1ccccc1	2.6%	49.1%	-15.7%	-0.5	4.5%	·
O=[N+]([O-])c1cccc(-c2ccc(/C=N/n3c(-c4ccccc4)n[nH]c3=S)o2)c1	-5.3%	0.8%	-9.5%	1.8	-4.6%	?
CSc1nc(-c2ccc(N(C)C)cc2)c(C#N)c(=O)n1C	25.8%	77.7%	15.6%	4.7	30.9%	11.1%
Cc1cccc(N(Cc2cc3ccccc3[nH]c2=O)C(=O)c2ccco2)c1C	8.3%	19.1%	-10.3%	4.3	-6.5%	3.4%[12.7 µM]
COc1cc(/C=N/N(c2ccccc2)c2ccccc2)ccc1O	-18.3%	-32.7%	31.6µM*	26.1	44.7µM*	28.2µM*
CCOC(=O)C1=C(O)c2ccccc2C(=O)/C1=C\c1ccc(C)cc1	-15.6%	35.5µM*	39.8µM*	-55.7*	20µM*	2.51µM*
CC[n+]1c(/C=C/Nc2ccccc2)oc2ccccc21	3.7%	65.0%	-5.7%	·	-29.8%	50.1µM*
O=C(O)C(Cc1ccccc1)N1C(=O)/C(=C/c2ccccc2)SC1=S (stereo not drawn)	-28.3%	-17.7%	?	-0.5	?	?
CCOc1nc(NC(=O)NS(=O)(=O)Oc2cccc(F)c2)nc(-c2ccccc2)n1	·	31.1%	-11.9%	·	-26.3%	-36.8%[59 µM]
CC(=O)NC(c1cccc([N+](=O)[O-])c1)c1ccc2cccnc2c1O (stereo not drawn)	-85.7%	35.7%	31.6µM*	-1.1	38.1%	·
O=C(Nc1sc2c(c1C(=O)NCC1CCCO1)CCC2)c1cc(=O)c2ccccc2o1 (stereo not drawn)	·	20.2%	-22.2%	·	-11.8%	4.3%[59 µM]
O=c1c2ccccc2nc2n1CCCCC2	-0.7%	17.0%	-23.2%	2.1	5.4%	8.6%[59 µM]
COC(=O)C1(C)NC(=O)c2ccccc2N1 (stereo not drawn)	-0.8%	60.0%	-16.2%	-1.6	-0.8%	25.0%[59 µM]
COCc1c(Br)c(C)nc2sc3c(=O)[nH]nnc3c12	·	28.8%	-13.6%	-18.7	56.2µM*	35.5µM*
CCN(CC)CCn1c2c(c(SCC(=O)Nc3cccc(C(F)(F)F)c3)nc1=O)CCC2	·	17.1%	-15.6%	·	-12.8%	-19.1%[59 µM]
CC(=O)Nc1ccc(Nc2ccc3cc(S(=O)(=O)N4CCCCC4)ccc3n2)cc1	·	26.9%	-22.1%	·	?	?
COc1cccc(N2CCN(c3ccc4nnc(CCC(=O)O)n4n3)CC2)c1	·	29.6%	-7.7%	·	·	-1.5%[59 µM]
